Measured values as given in PubChem BioAssay AID1159580 (chemical genetic matrix, 2015).
Several values for one entry are separate records, joined by “and”; a condition that tells them apart may be missing. Equal values may be shown once. Screen size: about 5,500 compounds; about 2,000 (36%) were called active. Not shown: some 18% with an inconclusive outcome. No stated cut-off is given here; in the data, active means normalized growth mostly below about 0.91 (no sharp cut-off); inconclusive means no clear call, values can overlap the other calls; inactive means mostly above about 0.92. Some of the results follow.

Experiment: chemical genetic growth profiling, strain panel (AID 1159580);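 further: tested at 20 µM; growth read once vehicle control cultures reached saturation at 30 °C; 1 = growth at the plate median or of vehicle wells; lower values mean less growth of the strain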
Conditions: S. cerevisiae deletion strains, growth OD
[1] = locus YHR030C, strain SLT2, hits give low values
[2] = locus YHR079C, strain IRE1, hits give low values
[3] = locus YJL095W, strain BCK1, hits give low values
[4] = locus YJR066W, strain TOR1, hits give low values
[5] = locus YLR113W, strain HOG1, hits give low values
[6] = locus YNL183C, strain NPR1, hits give low values
[7] = locus YOR231W, strain MKK1, hits give low values
[8] = locus YPL256C, strain CLN2, hits give low values

Measured: normalized growth

COC1C(O)C(C)OC(O[C@H]2CC[C@]3(C=O)C4C(CC[C@]3(O)C2)[C@@]2(O)CC[C@H](C3=CC(=O)OC3)[C@@]2(C)C[C@H]4O)C1O (stereo partly drawn)
inactive: [1] 1.07 | [2] 1.08 | [3] 1.04 | [4] 0.979 | [5] 0.968 | [6] 0.988 | [7] 1.01 | [8] 1.12

COC1CC(OC2CCC3(C)C(CCC4C3CCC3(C)C(C5=CC(=O)OC5)C(OC(C)=O)CC43O)C2)OC(C)C1O (stereo not drawn)
inactive: locus YAL021C, strain ccr4, hits give low values 0.998 | locus YAL026C, strain drs2, hits give low values 1.02 | locus YAL030W, strain snc1, hits give low values 1.01 | locus YBL061C, strain skt5, hits give low values 1.02 | locus YBR009C, strain hhf1, hits give low values 1.02 | locus YBR023C, strain chs3, hits give low values 1.02 | locus YBR171W, strain sec66, hits give low values 1.03 | locus YBR231C, strain swc5, hits give low values 1.02 | locus YBR279W, strain paf1, hits give low values 1.01 | locus YCL011C, strain gbp2, hits give low values 1.02 | locus YCL016C, strain dcc1, hits give low values 1.01 | locus YCL061C, strain MRC1, hits give low values 1.02 | locus YCL069W, strain vba3, hits give low values 1.02 | locus YCR088W, strain abp1, hits give low values 1.02 | locus YDL005C, strain med2, hits give low values 1.03 | locus YDL040C, strain nat1, hits give low values 1.01 | locus YDR001C, strain nth1, hits give low values 1.02 | locus YDR069C, strain doa4, hits give low values 1.01 | locus YDR137W, strain rgp1, hits give low values 1 | locus YDR159W, strain sac3, hits give low values 1.04 | locus YDR195W, strain ref2 1.03 | locus YDR297W, strain sur2, hits give low values 1.03 | locus YDR334W, strain swr1, hits give low values 1.03 | locus YDR335W, strain msn5, hits give low values 1.03 | locus YDR392W, strain spt3, hits give low values 0.984 | locus YEL003W, strain gim4, hits give low values 1.02 | locus YEL037C, strain rad23, hits give low values 1.02 | locus YEL061C, strain CIN8 (second series), hits give low values 1.02 | locus YER015W, strain faa2, hits give low values 1.02 | locus YER016W, strain bim1, hits give low values 1.02 | locus YER111C, strain swi4, hits give low values 1.03 | locus YER155C, strain BEM2 (second series), hits give low values 1.03 | locus YFR010W, strain ubp6, hits give low values 1.03 | locus YGL167C, strain pmr1, hits give low values 1.02 | locus YGL173C, strain kem1, hits give low values 1.03 | locus YGL227W, strain vid30, hits give low values 1.02 | locus YGL240W, strain doc1, hits give low values 1.01 | locus YGL253W, strain hxk2, hits give low values 1.03 | locus YHR013C, strain ard1, hits give low values 1.03 | locus YHR027C, strain rpn1, hits give low values 1.03 | locus YHR142W, strain chs7, hits give low values 1.02 | locus YJL092W, strain hpr5, hits give low values 1.03 | locus YJL095W, strain BCK1 (second series), hits give low values 1.01 | locus YJL115W, strain asf1, hits give low values 1.03 | locus YJL129C, strain trk1, hits give low values 1.02 | locus YJL154C, strain vps35, hits give low values 1.02 | locus YJL164C, strain tpk1, hits give low values 1 | locus YJL166W, strain qcr8, hits give low values 1.03 | locus YJL187C, strain SWE1, hits give low values 1.01 | locus YKL160W, strain elf1, hits give low values 1.01 | locus YKR026C, strain gcn3, hits give low values 1.02 | locus YKR091W, strain srl3, hits give low values 1.01 | locus YLL001W, strain dnm1, hits give low values 1.02 | locus YLL026W, hits give low values 1.02 | locus YLL041C, strain sdh2, hits give low values 1.02 | locus YLR027C, strain aat2, hits give low values 1.01 | locus YLR221C, strain rsa3, hits give low values 1.03 | locus YLR258W, strain gsy2, hits give low values 1.01 | locus YLR262C, strain YPT6 (second series), hits give low values 1.04 | locus YLR320W, strain mms22, hits give low values 1.01 | locus YLR342W, strain FKS1, hits give low values 1.02 | locus YLR357W, strain rsc2, hits give low values 1.06 | locus YLR370C, strain arc18, hits give low values 1.02 | locus YLR384C, strain iki3, hits give low values 1.02 | locus YML120C, strain ndi1, hits give low values 1.01 | locus YMR058W, strain fet3, hits give low values 1.04 | locus YMR125W, strain sto1, hits give low values 1.02 | locus YMR129W, hits give low values 1.01 | locus YMR205C, strain PFK2, hits give low values 1.01 | locus YMR231W, strain pep5, hits give low values 1.02 | locus YNL071W, strain lat1, hits give low values 1.02 | locus YNL209W, strain ssb2, hits give low values 1.01 | locus YNL248C, strain rpa49, hits give low values 0.939 | locus YNL322C, strain KRE1 (second series), hits give low values 1.03 | locus YNR049C, strain mso1, hits give low values 1.01 | locus YOR001W, strain rrp6, hits give low values 1.02 | locus YOR070C, strain gyp1, hits give low values 1.03 | locus YOR080W, strain dia2, hits give low values 1.02 | locus YOR083W, strain WHI5, hits give low values 1 | locus YOR106W, strain vam3, hits give low values 1.01 | locus YOR265W, strain rbl2, hits give low values 1.01 | locus YOR270C, strain vph1, hits give low values 1.02 | locus YOR290C, strain snf2, hits give low values 0.986 | locus YPL051W, strain arl3, hits give low values 1.01 | locus YPL078C, strain atp4, hits give low values 1.01 | locus YPL106C, strain sse1, hits give low values 1.01 | locus YPL240C, strain hsp82, hits give low values 1.02

C[C@]12CC[C@H](O)C[C@H]1CCC1C2CC[C@]2(C)[C@@H](C3=CC(=O)OC3)[C@@H](O)C[C@]12O (stereo partly drawn)
inactive: locus YBR021W, strain FUR4, hits give low values 1.02 | locus YBR229C, strain ROT2, hits give low values 1.02 | locus YCL029C, strain bik1, hits give low values 1.01 | locus YDL035C, strain GPR1, hits give low values 1.08 | locus YDL074C, strain BRE1, hits give low values 1.1 | locus YDL101C, strain DUN1, hits give low values 1.02 | locus YDL185W, strain tfp1, hits give low values 0.974 | locus YDL192W, strain arf1, hits give low values 1.02 | locus YDR101C, strain arx1, hits give low values 1 | locus YDR150W, strain NUM1, hits give low values 1.03 | locus YDR162C, strain NBP2, hits give low values 1.03 | locus YDR318W, strain mcm21, hits give low values 0.998 | locus YDR388W, hits give low values 0.984 | locus YDR502C, strain sam2, hits give low values 1.01 | locus YEL061C, strain CIN8, hits give low values 1.02 | locus YER110C, hits give low values 0.997 | locus YER155C, strain BEM2, hits give low values 1 | locus YER167W, strain BCK2, hits give low values 1.02 | locus YGL078C, strain dbp3, hits give low values 0.982 | locus YGL086W, strain mad1, hits give low values 1 | locus YGL248W, strain PDE1, hits give low values 1.05 | locus YGR078C, strain PAC10, hits give low values 1.03 | locus YGR135W, strain pre9, hits give low values 1 | locus YGR229C, strain SMI1, hits give low values 1.13 | locus YGR252W, strain gcn5, hits give low values 0.962 | [1] 1 | locus YHR079C, strain IRE1 (second series), hits give low values 0.983 | [2] 0.982 | locus YHR094C, strain hxt1, hits give low values 0.982 | locus YHR129C, strain ARP1, hits give low values 1.03 | locus YHR200W, strain rpn10, hits give low values 0.995 | locus YIL066C, strain RNR3, hits give low values 1.03 | locus YIL073C, strain SPO22, hits give low values 1.07 | locus YIL125W, strain kgd1, hits give low values 1.02 | locus YIR030C, strain dcg1, hits give low values 0.994 | [3] 1.07 and 0.981 | locus YJL134W, strain LCB3, hits give low values 1.02 | locus YJL168C, strain set2, hits give low values 0.975 | locus YJL187C, strain SWE1 (second series), hits give low values 1.04 | locus YJR043C, strain POL32, hits give low values 1.06 | [4] 0.968 | locus YKL009W, strain mrt4, hits give low values 1.01 | locus YKL068W, hits give low values 0.994 | locus YKL085W, strain MDH1 (second series), hits give low values 0.996 | locus YKL085W, strain MDH1, hits give low values 0.996 | locus YKL190W, strain CNB1, hits give low values 1.02 | locus YKR001C, strain vps1, hits give low values 1.03 | locus YLR039C, strain RIC1, hits give low values 1.15 | locus YLR058C, strain SHM2, hits give low values 1.04 | locus YLR102C, strain apc9, hits give low values 0.989 | [5] 0.975 | locus YLR262C, strain YPT6, hits give low values 1.16 | locus YLR268W, strain sec22, hits give low values 1 | locus YLR330W, strain CHS5, hits give low values 1.02 | locus YLR342W, strain FKS1 (second series), hits give low values 1.05 | locus YLR371W, strain rom2, hits give low values 1 | locus YLR418C, strain cdc73, hits give low values 1.01 | locus YML016C, strain PPZ1, hits give low values 1.03 | locus YML032C, strain rad52, hits give low values 1 | locus YML124C, strain tub3, hits give low values 0.987 | locus YMR078C, strain ctf18, hits give low values 0.986 | locus YMR223W, strain ubp8, hits give low values 1 | locus YMR307W, strain GAS1, hits give low values 1.19 | locus YNL067W, strain RPL9B, hits give low values 1.01 | locus YNL153C, strain GIM3, hits give low values 1.04 | [6] 0.93 | locus YNL233W, strain BNI4, hits give low values 1.06 | locus YNL250W, strain rad50, hits give low values 1.01 | locus YNL271C, strain bni1, hits give low values 0.999 | locus YNL298W, strain CLA4, hits give low values 0.994 | locus YNL307C, strain MCK1, hits give low values 0.98 | locus YNR052C, strain pop2, hits give low values 0.987 | locus YOL006C, strain TOP1, hits give low values 1.27 | locus YOL012C, strain htz1 1.03 | locus YOL147C, strain pex11, hits give low values 0.993 | locus YOR061W, strain CKA2, hits give low values 1.03 | locus YOR069W, strain VPS5, hits give low values 1.02 | locus YOR136W, strain idh2, hits give low values 0.991 | locus YOR144C, strain elg1, hits give low values 0.989 | locus YOR184W, strain ser1, hits give low values 1.05 | [7] 0.982 | locus YOR316C, strain cot1, hits give low values 1 | [8] 1.03 | locus YPR119W, strain clb2, hits give low values 0.982 | locus YPR141C, strain kar3, hits give low values 0.997 | locus YPR163C, strain tif3, hits give low values 0.997 | locus YPR167C, strain met16, hits give low values 0.99 | strain wtn01, hits give low values 1.02
